Drawing on PubChem BioAssay, this text covers z-score and composite z-score for 9 compounds.

Test [1] is described as follows: resazurin metabolic signal in HepG2 cells – cell-based, resazurin fluorescence, 24 h, PK04 Diversity Set, profiling panel (AID 1172). Particulars: HepG2 viability, higher = more signal.
Test [2] in a line: budding yeast growth changes without added modifier – OD600, strain BY4716, 24 h, basal condition, primary screen (AID 1173). Particulars: S. cerevisiae BY4716 growth, OD600, 24 h; higher = more signal, called active from +8 up or from −8 down.
The nature of test [3]: viability profiling in MM1S myeloma cells – cell-based, resazurin fluorescence, basal, 24 h, PK04 Diversity Set, profiling panel (AID 1174).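 Note: MM1S multiple myeloma cell line.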 The note with it: higher = more signal, called active from +8 up or from −8 down.
Test [4] addresses Dihydroorotate dehydrogenase (quinone), mitochondrial (Plasmodium falciparum (isolate 3D7)) (UniProt Q08210). The experiment in a line: inhibition of P. falciparum DHODH – biochemical, C-terminal His tag, absorbance 600 nm, primary screen (AID 1175).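 Note: recombinant parasite enzyme with a five histidine tag at its C terminus.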 Particulars: PfDHODH enzyme, DCIP absorbance 600 nm; higher = more signal, called active from +8 up or from −8 down.
Test [5] can be described thus: inhibition of PAO1 biofilm formation – strain PAO1, LB-PBS medium, absorbance 600 nm, primary screen (AID 1176). Particulars: P. aeruginosa PAO1 growth/biofilm, A600, 12 h; higher = more signal.
Test [6] in a line: growth modulation of vineyard yeast isolate – strain RM11-1a, OD600, basal, 24 h, primary screen (AID 1177).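 Note: cultures grown under basal conditions with no added stressor.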 The note with it: S. cerevisiae RM11-1a growth, OD600, 24 h; higher = more signal, called active from +8 up or from −8 down.
Test [7] is described as follows: growth of efflux-deficient E. coli DRC39 – strain DRC39, OD650, 24 h, E. coli filamentation inducers, primary screen (AID 1178).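 Note: growth measured as culture turbidity by optical density at 650 nm.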 Particulars: E. coli DRC39 acrAB, higher = more signal, called active from +8 up or from −8 down.
Test [8] can be described thus: growth of efflux-deficient E. coli DRC39 – strain DRC39, OD650, 48 h, E. coli filamentation inducers, primary screen (AID 1179).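 Note: screen aims at cell division blockers that make cells filament.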 Particulars: E. coli DRC39 delta-acrAB growth, higher = more signal, called active from +8 up or from −8 down.
The nature of test [9]: viability profiling in RPMI8226 myeloma cells – cell-based, resazurin fluorescence, basal, 24 h, PK04 Diversity Set, profiling panel (AID 1180).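 Note: RPMI8826 multiple myeloma cell line at 5000 cells per well.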 The note with it: higher = more signal.
Test [10] deals with E3 ubiquitin-protein ligase XIAP (Homo sapiens) (UniProt P98170). The experiment in a line: small molecules binding XIAP protein – biophysical, small-molecule microarray, fluorescence 635 nm, primary screen (AID 1181).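 Note: score merges 667 nm emission and signal to noise over triplicate slides.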 Particulars: higher = more signal.
Chain of E3 ubiquitin-protein ligase XIAP (Homo sapiens) (P98170 whole entry, looked up, the tested form may be a part): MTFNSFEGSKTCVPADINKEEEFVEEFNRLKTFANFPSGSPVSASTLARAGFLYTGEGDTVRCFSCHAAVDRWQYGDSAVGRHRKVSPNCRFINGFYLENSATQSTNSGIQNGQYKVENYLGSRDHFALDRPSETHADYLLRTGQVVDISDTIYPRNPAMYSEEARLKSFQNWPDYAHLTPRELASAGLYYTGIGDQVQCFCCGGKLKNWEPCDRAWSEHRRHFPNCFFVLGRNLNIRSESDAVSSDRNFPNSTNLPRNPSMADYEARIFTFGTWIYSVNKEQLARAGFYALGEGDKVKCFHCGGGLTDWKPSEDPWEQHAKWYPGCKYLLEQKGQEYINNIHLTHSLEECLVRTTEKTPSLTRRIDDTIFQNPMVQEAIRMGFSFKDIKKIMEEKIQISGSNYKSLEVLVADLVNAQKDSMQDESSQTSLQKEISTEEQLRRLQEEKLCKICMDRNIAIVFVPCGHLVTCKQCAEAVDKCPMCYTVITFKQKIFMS
Test [11] relates to XIP peptide (Xip251-270) binding. The experiment in a line: XIP fragment 251-270 binding compounds – biochemical, small-molecule microarray, fluorescence 635/667 nm, 0.1 µg/mL protein, primary screen (AID 1182). Particulars: fluorescent protein binding, 635 nm, higher = more signal, called active from +8 up or from −8 down.
The subject of test [12] is XIP peptide (Xip251-270). The experiment in a line: compounds binding XIP fragment 251-270 – biochemical, small-molecule microarray, fluorescence 635/667 nm, 0.5 µg/mL protein, primary screen (AID 1183). Particulars: fluorescence 635 nm, higher = more signal.
Test [13] can be described thus: blood-stage malaria parasite viability loss – strain 3D7, DAPI fluorescence, 100 nL, primary screen (AID 1184).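 Note: parasites grown inside human red blood cells in medium with human serum.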 The note with it: P. falciparum 3D7 growth, 3 d, higher = more signal.
Test [14] has as its target Homeobox protein Hox-A13 (Mus musculus) (UniProt Q62424). The test can be described thus: disruptors of Hoxa13 oligonucleotide interaction – biochemical, fluorescence polarization, labeled oligonucleotide, primary screen (AID 1185). The note with it: Hoxa13:DNA binding, 15 min, higher = more signal, called active from +8 up or from −8 down.
Test [15] in a line: blockers of DNA damage checkpoint Chk1 activation – imaging, HeLa, hydroxyurea, phospho-Chk1 antibody, percent positive cells, primary screen (AID 1186). Particulars: hydroxyurea-induced phospho-Chk1 immunofluorescence imaging, higher = more signal.
A short description of test [16]: blockers of DNA damage checkpoint Chk1 activation – imaging, HeLa, hydroxyurea, phospho-Chk1 nuclear intensity, primary screen (AID 1187). Particulars: hydroxyurea-induced phospho-Chk1 immunofluorescence imaging, higher = more signal.

Active and inactive are the calls of the source. Unless noted, the rule behind the calls is not given here.

Chain of Dihydroorotate dehydrogenase (quinone), mitochondrial (Plasmodium falciparum (isolate 3D7)) (Q08210 whole entry, looked up): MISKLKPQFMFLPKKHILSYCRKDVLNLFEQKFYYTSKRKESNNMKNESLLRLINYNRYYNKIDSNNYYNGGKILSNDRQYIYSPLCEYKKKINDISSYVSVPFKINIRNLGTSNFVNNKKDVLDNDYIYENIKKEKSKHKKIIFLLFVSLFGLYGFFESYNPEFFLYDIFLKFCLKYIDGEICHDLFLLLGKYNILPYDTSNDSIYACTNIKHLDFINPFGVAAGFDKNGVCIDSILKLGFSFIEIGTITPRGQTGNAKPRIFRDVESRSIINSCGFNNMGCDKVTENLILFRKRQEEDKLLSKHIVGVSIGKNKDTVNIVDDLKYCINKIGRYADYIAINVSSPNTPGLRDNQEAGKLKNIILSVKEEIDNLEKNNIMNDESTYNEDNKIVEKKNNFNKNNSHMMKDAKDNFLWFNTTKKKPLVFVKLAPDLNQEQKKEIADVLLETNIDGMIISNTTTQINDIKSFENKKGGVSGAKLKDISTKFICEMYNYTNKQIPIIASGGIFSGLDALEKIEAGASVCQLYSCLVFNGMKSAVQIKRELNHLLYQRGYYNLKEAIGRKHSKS
Chain of Homeobox protein Hox-A13 (Mus musculus) (Q62424 whole entry, looked up): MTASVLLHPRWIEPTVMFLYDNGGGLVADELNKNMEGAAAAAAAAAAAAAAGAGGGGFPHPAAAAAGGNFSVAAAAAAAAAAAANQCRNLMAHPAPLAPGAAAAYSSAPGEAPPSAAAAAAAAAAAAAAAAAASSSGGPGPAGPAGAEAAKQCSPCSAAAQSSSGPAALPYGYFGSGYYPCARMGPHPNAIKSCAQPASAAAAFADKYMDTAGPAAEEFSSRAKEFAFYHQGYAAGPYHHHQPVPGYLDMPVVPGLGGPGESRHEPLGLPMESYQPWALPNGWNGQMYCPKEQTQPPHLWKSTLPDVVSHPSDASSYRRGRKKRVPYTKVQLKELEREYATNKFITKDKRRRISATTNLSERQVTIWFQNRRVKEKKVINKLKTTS

With `CC(C)(C)OC(=O)CC[C@]12N=C(c3ccc(OCCCO)cc3)O[C@H]1c1ccccc1N(Cc1ccccc1)C2=O`, the z-score in test [1] is 0.851; in test [2] it was 0.342 (inactive); in test [3], -0.922 (inactive); in [5] it was 0.95 (inactive); in test [6], 2.29 (inactive); in test [7], 1.1 (inactive). Also, the z-score was 0.124 (inactive) in [8]; -1.55 in [9]; -2.21 in test [13]; -0.817 (inactive) in test [14]; -0.022 (inactive) in test [15]; 0.363 (inactive) in test [16]. The composite z-score is -0.316 (inactive) in test [4], 0.0968 in test [10], -0.326 (inactive) in test [11] and 0.802 in test [12].

For `CN1C(=O)C2C(C1=O)C1C=C(CCCO)C2C(c2cccs2)N1Cc1cc2c(cc1Br)OCO2` (centres undefined), the z-score in test [1] was -0.0567; in [2], -1.67 (inactive); in [3], -0.35 (inactive); in test [5] it was -0.131 (inactive); in [6], 0.0034 (inactive); in test [7], 0.19 (inactive). Besides, the z-score in test [8] was -0.512 (inactive); in test [9] it was 0.0707; in test [13] it was -0.654; in test [14], -8.9 (active); in test [15] it was 0.214 (inactive); in test [16], 0.228 (inactive). Moreover, the composite z-score in test [4] was -0.539 (inactive); in test [10] it was 0.176; in test [11] it was 0.0841 (inactive); in [12], 0.757.

For the compound `COc1cc(NN2C(C(O)C3CCCCC3)C=CC3C(=O)N(C)C(=O)C32)cc(OC)c1OC` (centres undefined), the z-score in [1] is -0.721; in test [2], 1.28 (inactive); in test [3], -1.43 (inactive); in test [5], 0.462 (inactive); in [6], 0.668 (inactive); in [7] it was -0.276 (inactive). The z-score in [8] is -0.498 (inactive); in test [9], -1.35; in test [13], -0.246; in [14], -4.48 (inactive); in test [15], 0.281 (inactive); in test [16], 0.264 (inactive). Further, the composite z-score in test [4] was -0.187 (inactive); in test [10] it was 0.279; in [11], 0.123 (inactive); in test [12] it was 0.704.

Consider `C=CCNC(=O)[C@@H]1[C@H]2C(=O)O[C@H](c3ccccc3)[C@H](c3ccccc3)N2[C@H](c2ccc(O)cc2)[C@@]12C(=O)Nc1ccc(C#CCC(C(=O)OC)C(=O)OC)cc12`, for which the z-score in test [1] was -0.0043; in test [2] it was 1.12 (inactive); in test [3] it was -6.93 (inactive); in test [5], 1.54 (inactive); in test [6] it was 1.4 (inactive); in test [7], -0.0975 (inactive). The z-score in test [8] was -0.112 (inactive); in [9], -5.23; in [13], -1.84; in [14] it was -2.97 (inactive); in test [15] it was -0.267 (inactive); in test [16], -0.625 (inactive). Further, the composite z-score is -6.73 (inactive) in [4], -0.274 in test [10], 1.03 (inactive) in test [11] and 0.729 in test [12].

On to `CCOC(=O)C[C@H]1[C@H](OC(=O)c2ccc(C(=O)c3ccccc3)cc2)[C@@H](NC(=O)CC(C)C)c2cc(OCCCO)ccc2N1C(=O)Cc1ccc(OC)cc1`, for which the z-score in test [1] is -0.204; in test [2], -0.316 (inactive); in test [3], 0.191 (inactive); in [5], 0.608 (inactive); in [6], 0.113 (inactive); in test [7], -0.445 (inactive). The z-score was -0.0261 (inactive) in test [8]; 0.0274 in test [9]; -0.241 in test [13]; -3.06 (inactive) in test [14]; 0.291 (inactive) in test [15]; -0.261 (inactive) in test [16]. Further, the composite z-score was 0.166 (inactive) in [4], -0.289 in test [10], 0.595 (inactive) in test [11] and 0.396 in test [12].

Turning to `C=CCNC(=O)[C@H]1[C@@H]2C(=O)O[C@@H](c3ccccc3)[C@@H](c3ccccc3)N2[C@@H](c2ccc(O)cc2)[C@]12C(=O)N(C(=O)OCCOC)c1ccc(C#CCC(C(=O)OC)C(=O)OC)cc12`, the z-score was 0.238 in [1]; 1.34 (inactive) in [2]; -1.25 (inactive) in test [3]; 2.17 (inactive) in [5]; 2.19 (inactive) in test [6]; 0.216 (inactive) in test [7]. For the same compound, the z-score in test [8] was 0.136 (inactive); in test [9] it was -4.72; in test [13], -2.07; in test [14], -0.414 (inactive); in test [15], -0.0546 (inactive); in test [16], -0.0093 (inactive). Moreover, the composite z-score was 0.638 (inactive) in test [4], -0.0251 in test [10], 2.8 (inactive) in test [11] and 0.761 in [12].

For `CCCNC(=O)[C@@]1(Sc2ccc(C)cc2)CC(=O)N(C(C)C)[C@@H]1c1ccc(CO)cc1I`, the z-score was -0.202 in [1]; -1.18 (inactive) in test [2]; -2.5 (inactive) in test [3]; 0.0714 (inactive) in test [5]; 0.29 (inactive) in test [6]; 0.337 (inactive) in test [7]. The z-score in test [8] was -0.202 (inactive); in test [9] it was -2.53; in [13], -0.221; in test [14], -3.48 (inactive); in [15], 0.366 (inactive); in test [16], 0.197 (inactive). The composite z-score was -0.5 (inactive) in test [4], -0.039 in test [10], 1.51 (inactive) in test [11] and -0.964 in test [12].

In the case of `CC1(C)C(=O)C(c2ccccc2)=C2CN3C(=O)N(CCc4ccccc4)C(=O)C3(Cc3ccc(F)cc3)C=C21` (centres undefined), the z-score is -1.03 in [1]; 0.664 (inactive) in [2]; -2.18 (inactive) in test [3]; 0.563 (inactive) in test [5]; 1.11 (inactive) in test [6]; -0.687 (inactive) in test [7]. Further, the z-score in test [8] was -1.01 (inactive); in test [9] it was -0.968; in test [13] it was -1.81; in test [14] it was -1.99 (inactive); in [15], 0.478 (inactive); in [16], -0.173 (inactive). Besides, the composite z-score was -0.533 (inactive) in [4], -0.198 in [10], 0.2 (inactive) in [11] and 0.328 in [12].

As to `CN1C(=O)C2C=CC(C(O)c3ccc(I)cc3)N(Nc3ccccc3)C2C1=O` (centres undefined), the z-score was -1.25 in [1]; -0.245 (inactive) in test [2]; -0.994 (inactive) in test [3]; 0.683 (inactive) in [5]; -0.0359 (inactive) in test [6]; -1.28 (inactive) in test [7]. The z-score was -1.4 (inactive) in [8]; -1.37 in [9]; -0.371 in test [13]; -4.54 (inactive) in [14]; 0.178 (inactive) in [15]; 0.0306 (inactive) in test [16]. The composite z-score in test [4] is -0.359 (inactive); in test [10] it was 0.114; in test [11], 0.56 (inactive); in test [12] it was 0.755.
